Records with an inconclusive call do not appear. Where a call stands in place of a potency, no number is given. Unmarked numbers belong to inactive results. Active and inactive are the calls of the source. The call rests on the fitted dose curve; in most records, active means well fitted curve in the direction sought with a large enough effect; inconclusive means small, poorly fitted or top-dose-only effect, or another doubt; inactive means no such curve, though single readings can be large; an effect the other way counts as inactive or inconclusive.
Key:
[1] = system: W2; test: qHTS profiling for inhibitors of Plasmodium falciparum proliferation (AID 504749); further: nearly all actives have a fitted effect of over 60% in size; conditions: P. falciparum in erythrocytes, SYBR Green DNA, 72 h; series mostly up to 28.7 µM
Method in brief: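 In a 72 h erythrocytic culture (37 C, humidified, 5% CO2) at 2.5% hematocrit and 0.3% starting parasitemia, compounds were tested; SYBR Green I in detergent lysis buffer stained parasite DNA overnight.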

[2] = system: KB-3-1; test: Cytotoxic Profiling of Annotated Libraries Using Quantitative High-Throughput Screening (AID 1296008); conditions: Five cell lines viability, CellTiter-Glo ATP luminescence, 48-72 h; max response: hits give low values; further: nearly all actives have a fitted effect of over 60% in size
Method in brief: (§1)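 Cytotoxicity was measured as CellTiter-Glo ATP luminescence, read after 10 min at room temperature. Compound treatment of the cells lasted 48 or 72 hr at 37 degrees Celsius in a qHTS format.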

[3] = system: MCC-13; test: qHTS assay to identify novel small-molecules to repurpose for Merkel cell carcinoma treatment (AID 1296009); conditions: MCC and control cell lines, CellTiter-Glo viability, 72 h; series mostly up to 46 µM; further: nearly all actives have a fitted effect of over 60% in size
Method in brief: (§2)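 Cell viability measured by CellTiter-Glo following 72 hr compound treatment at 37 degree celsius, with NPC and MIPE libraries tested in 8- and 11-point concentration series.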

[4] = system: MKL-1; test: as above; conditions: MCC and control cell lines, CellTiter-Glo viability, 72 h; series mostly up to 46 µM
Method in brief: as §2

[5] = system: MKL-2; test: as above; conditions: MCC and control cell lines, CellTiter-Glo viability, 72 h; series mostly up to 46 µM
Method in brief: as §2

[6] = system: C33A; test: Primary qHTS to identify gynecologic anti-cancer compounds using libraries of approved drugs and bioactive compounds (AID 1345084); conditions: Gynecologic cancer cell panel viability, ATPlite luminescence, 48 h; series mostly up to 57.5 µM; further: nearly all actives have a fitted effect of over 55% in size
Method in brief: (§3)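 48 h compound exposure at 37 C, 5% CO2; five-point qHTS. ATPlite luminescence readout of cell ATP.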

[7] = system: CASKI; test: as above; conditions: Gynecologic cancer cell panel viability, ATPlite luminescence, 48 h; series mostly up to 57.5 µM
Method in brief: as §3

[8] = system: Es-2; test: as above; conditions: Gynecologic cancer cell panel viability, ATPlite luminescence, 48 h; series mostly up to 57.5 µM
Method in brief: as §3

[9] = system: CRL-7250; test: qHTS assay to identify novel small-molecules to repurpose for Merkel cell carcinoma treatment (AID 1296009); conditions: MCC and control cell lines, CellTiter-Glo viability, 72 h; at 44.8 µM (top of the series) unless noted; further: nearly all actives have a fitted effect of over 60% in size
Method in brief: as §2

[10] = system: NIH3T3; test: Cytotoxic Profiling of Annotated Libraries Using Quantitative High-Throughput Screening (AID 1296008); conditions: Five cell lines viability, CellTiter-Glo ATP luminescence, 48-72 h; max response: hits give low values; further: nearly all actives have a fitted effect of over 60% in size
Method in brief: as §1

[11] = system: UISO; test: qHTS assay to identify novel small-molecules to repurpose for Merkel cell carcinoma treatment (AID 1296009); conditions: MCC and control cell lines, CellTiter-Glo viability, 72 h; series mostly up to 46 µM; further: nearly all actives have a fitted effect of over 60% in size
Method in brief: as §2

[12] = system: WaGa; test: as above; conditions: MCC and control cell lines, CellTiter-Glo viability, 72 h; series mostly up to 46 µM
Method in brief: as §2

[13] = system: MCC-26; test: as above; conditions: MCC and control cell lines, CellTiter-Glo viability, 72 h; series mostly up to 46 µM
Method in brief: as §2

[14] = system: HaCat; test: Cytotoxic Profiling of Annotated Libraries Using Quantitative High-Throughput Screening (AID 1296008); conditions: Five cell lines viability, CellTiter-Glo ATP luminescence, 48-72 h; max response: hits give low values; further: nearly all actives have a fitted effect of over 60% in size
Method in brief: as §1

[15] = system: HACAT; test: qHTS assay to identify novel small-molecules to repurpose for Merkel cell carcinoma treatment (AID 1296009); conditions: MCC and control cell lines, CellTiter-Glo viability, 72 h; at 44.8 µM (top of the series) unless noted; further: nearly all actives have a fitted effect of over 60% in size
Method in brief: as §2

[16] = system: CAOV3; test: Primary qHTS to identify gynecologic anti-cancer compounds using libraries of approved drugs and bioactive compounds (AID 1345084); conditions: Gynecologic cancer cell panel viability, ATPlite luminescence, 48 h; series mostly up to 57.5 µM; further: nearly all actives have a fitted effect of over 55% in size
Method in brief: as §3
Potency means the concentration at half of the fitted maximal effect.

## CN[C@@H]1C[C@@H](c2ccc(Cl)c(Cl)c2)c2ccccc21
[1]
  Potency: 4.78 µM (active)
[2]
  max response: -9.15%

## ClC1=C(Cl)[C@]2(Cl)[C@@H]3[C@@H]4C[C@@H]([C@H]5O[C@@H]45)[C@@H]3[C@@]1(Cl)C2(Cl)Cl
[2]
  max response: 13.3%
[3]
  Potency: inactive
[4]
  Potency: inactive
[5]
  Potency: inactive
[6]
  Potency: inactive
[7]
  Potency: inactive
[8]
  Potency: inactive

## CC(C)(C)c1cc(C(C)(C)C)c(NC(=O)c2c[nH]c3ccccc3c2=O)cc1O
[9]
  outcome: inactive

## c1cc2ccc3cccc4ccc(c1)c2c34
[2]
  max response: -15.2%
[10]
  max response: -19.4%
[3]
  Potency: inactive
[4]
  Potency: inactive
[5]
  Potency: inactive
[11]
  Potency: inactive
[12]
  Potency: inactive
[6]
  Potency: inactive
[7]
  Potency: inactive
[8]
  Potency: inactive

## COC1=CC(C)=C[C@@H](C)[C@@H](O)[C@@H](C)CC(C)=CC=C[C@H](OC)[C@H]([C@@H](C)[C@@H](O)[C@H](C)[C@@]2(O)C[C@@H](O)[C@H](C)[C@@H](C(C)C)O2)OC1=O
[2]
  Potency: 0.0059 µM (active)
[10]
  Potency: 0.0148 µM (active)
[3]
  Potency: 0.166 µM (active)
[13]
  Potency: 4.69 µM (active)
[4]
  Potency: 0.118 µM (active)
[5]
  Potency: 0.105 µM (active)
[11]
  Potency: 0.0418 µM (active)
[12]
  Potency: 0.118 µM (active)

## CC(C)[C@H](CO)Nc1nc(Nc2ccc(C(=O)O)c(Cl)c2)c2ncn(C(C)C)c2n1
[9]
  outcome: inactive [at 17.4 µM]

## COc1ccccc1N1CCN(CC(O)COc2cc(OC)c(OC)c(OC)c2)CC1 (stereo not given)
[9]
  outcome: inactive

## Cn1c(NCCN(CCO)CCCc2ccc([N+](=O)[O-])cc2)cc(=O)n(C)c1=O
[9]
  outcome: inactive

## CC1=C(O)C(=O)C=C2C1=CC=C1[C@@]2(C)CC[C@@]2(C)[C@@H]3C[C@](C)(C(=O)O)CC[C@]3(C)CC[C@]12C
[14]
  Potency: 2.64 µM (active)
[2]
  Potency: 2.96 µM (active)
[10]
  Potency: 3.32 µM (active)
[3]
  Potency: 4.18 µM (active)
[11]
  Potency: 3.72 µM (active)

## O=[N+]([O-])c1cc([N+](=O)[O-])c2ccccc2c1
[14]
  outcome: inactive
[2]
  max response: -6.84%
[10]
  max response: 4.23%
[15]
  outcome: inactive [at 92 µM]
[3]
  Potency: inactive
[4]
  Potency: inactive
[5]
  Potency: inactive
[7]
  Potency: inactive
[8]
  Potency: inactive

## CC(C)[C@H]1C(=O)N[C@H](CO)Cc2c[nH]c3cccc(c23)N1C
[14]
  max response: -1.9%
[2]
  max response: 9.88%
[10]
  max response: -1.36%
[3]
  Potency: inactive
[13]
  Potency: inactive
[4]
  Potency: inactive
[5]
  Potency: inactive
[12]
  Potency: inactive

## CCCN1CCC[C@H](c2cccc(O)c2)C1
[1]
  Potency: 15.1 µM (active)
[2]
  max response: 0.305%

## C[C@@H]1CN(c2c(F)c(N)c3c(=O)c(C(=O)O)cn(C4CC4)c3c2F)C[C@H](C)N1
[9]
  outcome: inactive [at 17.4 µM]

## Clc1ccccc1CN1CCc2sccc2C1
[9]
  outcome: inactive

## CCCN(CCC)c1c([N+](=O)[O-])cc(S(N)(=O)=O)cc1[N+](=O)[O-]
[14]
  Potency: 68.6 µM (active)
[2]
  max response: -9.77%
[3]
  Potency: 24.3 µM (active)
[4]
  Potency: 24.3 µM (active)
[5]
  Potency: 21.7 µM (active)
[11]
  Potency: 21.7 µM (active)
[6]
  Potency: 35.5 µM (active)

## Nc1ccc(S(=O)(=O)Nc2ccccc2)cc1
[9]
  outcome: inactive

## CC(C)NC(C)Cc1ccc(I)cc1 (stereo not given)
[1]
  Potency: 10.7 µM (active)
[2]
  max response: 2.96%

## O=C(O)CCC1CCC(c2cc(F)ccc2F)(S(=O)(=O)c2ccc(Cl)cc2)CC1 (stereo not given)
[9]
  outcome: inactive

## COc1ccc(-c2oc3cc(OC)ccc3c2C(=O)c2ccc(C#N)cc2)cc1
[9]
  outcome: inactive

## Cc1cc2c(cc1C1(c3ccc(C(=O)O)cn3)CC1)C(C)(C)CCC2(C)C
[9]
  outcome: inactive

## c1ccc(CCCN2CCN(CCOC(c3ccccc3)c3ccccc3)CC2)cc1
[10]
  Potency: 16.6 µM (active)
[3]
  Potency: inactive
[13]
  Potency: inactive
[4]
  Potency: inactive
[5]
  Potency: 20.9 µM (active)

## O=C(C=Cc1ccc(/C=C/C(=O)Nc2ccc(C3=NCCN3)cc2)cc1)Nc1ccc(C2=NCCN2)cc1
[9]
  outcome: inactive

## Nc1ccc(N=Nc2ccccc2)cc1
[2]
  max response: -15.1%
[10]
  Potency: 6.86 µM (active)
[3]
  Potency: inactive
[13]
  Potency: inactive
[4]
  Potency: inactive
[16]
  Potency: 35.5 µM (active)

## CCCCCCCCc1ccc(O)cc1
[14]
  Potency: 24.6 µM (active)
[2]
  max response: -0.951%
[3]
  Potency: inactive
[12]
  Potency: 43.7 µM (active)
[6]
  Potency: 25.1 µM (active)
[7]
  Potency: inactive
[8]
  Potency: inactive

## COC[C@H]1OC(=O)c2coc3c2[C@@]1(C)C1=C(C3=O)[C@@H]2CC[C@H](O)[C@@]2(C)C[C@@H]1OC(C)=O
[14]
  max response: -14.2%
[2]
  max response: -14.9%
[10]
  Potency: 16.6 µM (active)
[3]
  Potency: inactive
[5]
  Potency: 8.33 µM (active)
[12]
  Potency: 10.5 µM (active)

## CCCn1c(=O)c2[nH]c(C34CC5CC3C[C@@H](C5)C4)nc2n(CCC)c1=O
[9]
  outcome: inactive

## c1ccc(C2(c3ccccc3)CC2C2=NCCN2)cc1 (stereo not given)
[2]
  max response: -1.25%

## CNCc1ccc(-c2[nH]c3cc(F)cc4c3c2CCNC4=O)cc1
[9]
  outcome: inactive

## CC(=O)O[C@@]12CO[C@H]1C[C@H](O)[C@@]1(C)C(=O)[C@H](O)C3=C(C)[C@@H](O)C[C@@](O)([C@@H](OC(=O)c4ccccc4)[C@@H]21)C3(C)C
[2]
  Potency: 3.32 µM (active)
[10]
  Potency: 14.8 µM (active)
[5]
  Potency: inactive
[11]
  Potency: 4.18 µM (active)

## COc1ccc(CCN2CCN(CCCc3ccccc3)CC2)cc1OC
[9]
  outcome: inactive

## CC(=CCCC1=CCC(C2=CC(=O)OC2O)OC1O)CCC1=C(C)CCCC1(C)C (stereo not given)
[14]
  max response: -18.3%
[2]
  max response: -6.74%
[10]
  max response: -0.889%
[3]
  Potency: inactive
[13]
  Potency: inactive
[4]
  Potency: inactive
[5]
  Potency: inactive
[11]
  Potency: inactive
[12]
  Potency: inactive

## C[C@H](NC(=O)Cc1cc(F)cc(F)c1)C(=O)N[C@@H]1C(=O)N(C)c2ccccc2-c2ccccc21
[9]
  outcome: inactive

## O=C1CCCC2=C1C(c1[nH]ncc1Cl)N=C(Nc1nc3ccccc3o1)N2 (stereo not given)
[9]
  outcome: inactive

## O=C(Nc1cccc(C2=NCCN2)c1)Nc1cccc(C2=NCCN2)c1
[9]
  outcome: inactive [at 17.4 µM]

## CCCCc1ccc(C(=O)O)nc1
[1]
  Potency: inactive
[2]
  max response: 2.2%

## O=S(=O)(c1ccc(Cl)cc1)c1ccc(Cl)cc1
[2]
  max response: -10.2%
[10]
  max response: -7.95%
[3]
  Potency: inactive
[13]
  Potency: inactive
[4]
  Potency: inactive
[11]
  Potency: inactive
[6]
  Potency: inactive
[7]
  Potency: inactive
[8]
  Potency: inactive

## CN1C2CCC1CC(OC(=O)c1cc(Cl)cc(Cl)c1)C2 (stereo not given)
[1]
  Potency: 10.7 µM (active)

## COc1ccc(C(c2ccc(OC)cc2)C(Cl)(Cl)Cl)cc1
[3]
  Potency: inactive

## CN1[C@H]2CC(O)C[C@H]1[C@H]1O[C@H]12 (stereo not given in full)
[3]
  Potency: inactive
[13]
  Potency: inactive
[4]
  Potency: inactive
[5]
  Potency: inactive
[12]
  Potency: inactive

## O=C(O)CCCOc1ccc(Cl)cc1Cl
[16]
  Potency: inactive

## Nc1ccc([N+](=O)[O-])cc1
[16]
  Potency: inactive

From PubChem BioAssay (NCATS)
